For one assay, the target named is Neurogenic locus notch homolog protein 3 (Homo sapiens) (UniProt Q9UM47). The assay can be described thus: NOTCH3 binders on small-molecule microarray, primary screen, biochemical, 635/667 nm fluorescence (AID 1096). The conditions noted are these: NOTCH3 binding, 635 nm fluorescence, higher = more signal.
Sequence of Neurogenic locus notch homolog protein 3 (Homo sapiens) (Q9UM47 whole entry, looked up): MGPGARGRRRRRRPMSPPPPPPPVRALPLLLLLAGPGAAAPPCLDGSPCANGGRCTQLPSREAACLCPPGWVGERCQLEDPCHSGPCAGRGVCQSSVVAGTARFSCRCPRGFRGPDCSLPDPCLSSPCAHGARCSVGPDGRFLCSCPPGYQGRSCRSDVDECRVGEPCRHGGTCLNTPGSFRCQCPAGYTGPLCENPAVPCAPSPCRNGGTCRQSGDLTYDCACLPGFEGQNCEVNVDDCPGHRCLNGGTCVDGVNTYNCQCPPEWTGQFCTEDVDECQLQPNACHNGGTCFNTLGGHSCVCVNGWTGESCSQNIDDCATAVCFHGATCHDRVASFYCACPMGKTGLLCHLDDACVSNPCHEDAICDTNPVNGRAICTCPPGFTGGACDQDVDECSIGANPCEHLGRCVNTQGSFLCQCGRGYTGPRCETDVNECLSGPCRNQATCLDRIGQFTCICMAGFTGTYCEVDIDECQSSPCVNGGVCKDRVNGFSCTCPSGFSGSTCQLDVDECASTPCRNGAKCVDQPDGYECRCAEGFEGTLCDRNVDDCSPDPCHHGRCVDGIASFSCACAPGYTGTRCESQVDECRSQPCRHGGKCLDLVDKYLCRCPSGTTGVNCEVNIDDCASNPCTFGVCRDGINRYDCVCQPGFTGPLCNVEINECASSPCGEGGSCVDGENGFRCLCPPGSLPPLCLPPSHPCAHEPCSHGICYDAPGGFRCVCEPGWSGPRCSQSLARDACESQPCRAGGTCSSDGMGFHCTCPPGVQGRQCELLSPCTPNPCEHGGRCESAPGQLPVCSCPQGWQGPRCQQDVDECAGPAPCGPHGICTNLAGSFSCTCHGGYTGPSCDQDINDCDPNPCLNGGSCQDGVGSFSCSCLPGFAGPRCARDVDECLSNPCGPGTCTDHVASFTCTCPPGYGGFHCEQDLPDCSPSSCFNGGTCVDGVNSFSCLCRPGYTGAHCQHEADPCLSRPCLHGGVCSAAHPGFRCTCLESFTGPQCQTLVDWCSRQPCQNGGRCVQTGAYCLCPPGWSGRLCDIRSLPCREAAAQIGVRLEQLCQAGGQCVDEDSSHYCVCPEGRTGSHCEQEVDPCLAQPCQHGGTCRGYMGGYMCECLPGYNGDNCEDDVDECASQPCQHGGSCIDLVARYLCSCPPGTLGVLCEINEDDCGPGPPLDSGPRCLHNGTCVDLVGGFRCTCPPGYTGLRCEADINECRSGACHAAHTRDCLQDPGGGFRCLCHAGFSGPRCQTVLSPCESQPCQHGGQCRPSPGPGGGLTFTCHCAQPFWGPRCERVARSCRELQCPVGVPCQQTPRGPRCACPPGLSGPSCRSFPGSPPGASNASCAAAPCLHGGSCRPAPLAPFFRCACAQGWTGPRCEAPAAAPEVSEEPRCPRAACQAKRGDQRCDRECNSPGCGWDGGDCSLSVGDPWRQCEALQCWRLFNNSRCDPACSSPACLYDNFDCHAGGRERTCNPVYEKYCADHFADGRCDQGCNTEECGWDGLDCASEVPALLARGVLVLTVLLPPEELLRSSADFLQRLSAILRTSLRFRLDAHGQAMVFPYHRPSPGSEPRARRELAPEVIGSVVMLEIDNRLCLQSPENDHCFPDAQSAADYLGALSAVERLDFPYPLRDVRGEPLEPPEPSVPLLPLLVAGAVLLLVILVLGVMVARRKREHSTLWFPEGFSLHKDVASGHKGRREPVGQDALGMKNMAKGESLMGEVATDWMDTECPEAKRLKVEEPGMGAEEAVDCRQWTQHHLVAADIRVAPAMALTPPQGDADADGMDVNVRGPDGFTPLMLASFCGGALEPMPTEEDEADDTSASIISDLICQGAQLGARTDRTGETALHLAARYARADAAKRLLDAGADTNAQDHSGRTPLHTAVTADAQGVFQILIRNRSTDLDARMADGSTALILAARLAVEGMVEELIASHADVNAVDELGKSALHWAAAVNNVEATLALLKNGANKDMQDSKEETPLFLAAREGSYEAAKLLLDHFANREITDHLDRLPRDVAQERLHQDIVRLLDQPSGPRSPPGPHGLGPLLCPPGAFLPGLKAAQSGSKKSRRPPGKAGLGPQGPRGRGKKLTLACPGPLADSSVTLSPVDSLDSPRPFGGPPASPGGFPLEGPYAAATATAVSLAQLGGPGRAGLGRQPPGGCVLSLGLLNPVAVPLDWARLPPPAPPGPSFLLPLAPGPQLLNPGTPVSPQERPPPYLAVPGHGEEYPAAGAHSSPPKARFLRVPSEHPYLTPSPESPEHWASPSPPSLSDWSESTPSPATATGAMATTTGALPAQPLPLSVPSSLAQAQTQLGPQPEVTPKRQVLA
For the compound `OB1C=CCC(CCc2ccccc2)O1` (stereo not given), the composite z-score is -1.12.
On to `CCCCCCc1nc(-c2ccc(-c3ccc(Cl)c(Cl)c3)o2)c(C)c2c1[Si](C(C)C)(C(C)C)OC2`, for which the composite z-score was -0.243.
Compound `O=C1NC(=O)C2C1C=CC(C(O)C=Cc1ccc([N+](=O)[O-])cc1)N2Nc1ccc(Cl)cc1Cl` (stereo not given) showed a composite z-score of 1.11.
The same measure, in the same setting: the same measure for `Cc1ccc(S(=O)(=O)N2C[C@@H](C(=O)O)[C@H](Sc3ccccc3)C[C@H]2c2ccccc2)cc1`: 0.988; for `COC(=O)[C@@]1(Cc2ccccc2)[C@H]2c3cc(C(=O)N(C)C)n(CCc4c[nH]c5ccc(O)cc45)c3C[C@H]2CN1C(=O)c1ccccc1`: 0.751; for `C=CC[C@]1(C(N)=O)COC(c2ccc(OCCCO)cc2)=N1`: -0.769.
The compound `O=C(CS)NCCCCCNC(=O)[C@@H]1C[C@@H]2C(=O)NCC(=O)N2[C@@H]1c1ccc(O)cc1` gave a composite z-score of 0.179.
The same measure, in the same setting: the same measure for `COc1cc(OC)c(C(O)C2C=CC3C(=O)NC(=O)C3N2Nc2ccccn2)cc1Br` (stereo not given): 0.716.
`NC(=O)[C@@]1(Cc2ccccc2)N=C(c2ccc(OCCCO)cc2)O[C@H]1c1ccccc1` yielded a composite z-score of -0.0043.
In turn, `C=CCN1C(=O)[C@]2(O[C@H](CCO)[C@@H]([Si](C)(C)c3ccc(OC)cc3)[C@@H]2C)c2cc(N(C=O)c3ccccc3)ccc21` registered a composite z-score of 0.649.
Consider `O=C(CS)NCCCCCNC(=O)[C@H]1C[C@H]2C(=O)NCC(=O)N2[C@H]1c1cccc(OCCO)c1`, for which the composite z-score is -0.154.
Compound `CC(c1ccccc1)C(O)C1C=CC2C(=O)N(C)C(=O)C2N1NC(=O)OC(C)(C)C` (stereo not given) returned a composite z-score of 1.05.
Same read-out and setting: the same measure for `CO[C@H]1O[C@H](CO)[C@@H](OC(=O)Nc2ccccc2)[C@@H]2OC(=O)[C@@H](Cc3ccc4ccccc4c3)C/C=C/C[C@H](Cc3ccc4ccccc4c3)C(=O)O[C@@H]12`: 0.977.
`CCCC[C@@H]1C[C@H]1[C@@H](NC(=O)c1cccnc1)c1ccc(Cl)cc1` had a composite z-score of -2.46.
On the same count and under the same terms, the same measure for `[N-]=[N+]=NCc1ccccc1[C@@H]1OC(c2ccc(OCCCO)cc2)=N[C@]1(CCS(=O)(=O)c1ccccc1)C(N)=O`: 1.08.
Regarding `COc1ccc(CCNC(=O)[C@@]2(c3ccc([N+](=O)[O-])cc3)CC(=O)N(CC34CC5CC(CC(C5)C3)C4)[C@@H]2c2ccc(CO)cc2I)cc1`, the composite z-score was found to be 1.1.
For the compound `COC(=O)[C@H](Cc1ccccc1)N[C@H](/C=C/C1CC1)[C@@H](O)Cc1ccccc1`, the composite z-score was -0.469.
The same measure, in the same setting: the same measure for `COc1ccc(C(O)C2C=CC3C(=O)N(C)C(=O)C3N2N(c2ccccc2)c2ccccc2)c2ccccc12` (stereo not given): 0.563.
As to `CC(C)(C)OC(=O)CC[C@]1(C(N)=O)N=C(c2ccc(OCCCO)cc2)O[C@H]1c1ccccc1`, the composite z-score came to 0.89.
On to `COC(=O)[C@@]1(Cc2ccccc2)[C@H]2c3cc(C(=O)N(C)C)n(Cc4ccc(OC)c(OC)c4)c3C[C@H]2CN1C(=O)c1ccccc1`, for which the composite z-score was 1.03.
`COCC(=C=CC[C@H](O)c1ccccc1OCCO)CCO` showed a composite z-score of 0.318.
With `[N-]=[N+]=NCc1ccccc1[C@@H]1OC(c2ccc(OCCCO)cc2)=N[C@]1(CCS(=O)(=O)c1ccccc1)C(=O)N1CCCCC1`, the composite z-score amounted to 1.02.
Compound `C=C(C)[C@@H]1CC=C(C(O)C2C=CC3C(=O)NC(=O)C3N2Nc2ccc(Cl)cc2Cl)CC1` (stereo not given in full) came in with a composite z-score of 1.06.
In turn, `O=C(O)[C@H]1C[C@H]2C(=O)N3CCC[C@H]3C(=O)N2[C@H]1c1ccc(O)cc1` displayed a composite z-score of -1.23.
Consider `[N-]=[N+]=Nc1ccccc1C[C@]1(C(=O)NCC(O)CO)N=C(c2ccc(OCCCO)cc2)O[C@H]1c1ccccc1` (stereo not given in full), for which the composite z-score is 0.394.
With `CC(C)OC(=O)C=C1C[C@@H](c2cccc(Cl)c2)O[C@@H](c2cccc(Cl)c2)O1`, the composite z-score was -0.735.
As for `COC(=O)[C@@]1(Cc2ccc(F)cc2)[C@H]2c3cc(C(=O)N(C)C)n(Cc4cc(C)n(C)n4)c3C[C@H]2CN1C(=O)c1ccccc1`, the composite z-score was determined as 1.01.
`[N-]=[N+]=NCc1ccccc1C[C@@]1(C(=O)NCC(O)CO)N=C(c2ccc(OCCCO)cc2)O[C@@H]1c1ccccc1` (stereo not given in full) came in with a composite z-score of -1.12.
With `COC(=O)[C@@]1(Cc2ccc(OC)cc2)[C@H]2c3cc(C(=O)N4CCCC4)n(CCc4ccc(O)c(O)c4)c3C[C@H]2CN1C(=O)c1ccccc1`, the composite z-score was -0.122.
Compound `CC(c1ccccc1)C(O)C1C=CC2C(=O)N(c3ccccc3)C(=O)C2N1Nc1ccccc1` (stereo not given) gave a composite z-score of 1.05.
As for `O=C1OCCC/C=C\[C@H]2OC34C=CCN(c5ccc6ccccc6c5)C(=O)[C@H]3N(CCCCCO)C(=O)[C@@H]4C12` (stereo not given in full), the composite z-score was -0.359.
`C#CCN1[C@@H](Cc2ccc(O)cc2)C(=O)O[C@H](Cc2ccccc2)[C@@H]1/C=C/C1CC1` came in with a composite z-score of -0.139.
The compound `COCCCNC(=O)[C@@H]1c2ccccc2C(=O)N(Cc2ccccc2)[C@H]1c1ccc(CO)cc1` had a composite z-score of 0.109.
The same measure, in the same setting: the same measure for `COc1cc2c(cc1O)C(c1cccs1)N(Cc1ccc([N+](=O)[O-])o1)CC2` (stereo not given): 0.32; for `C=C(CCCC)/C(=C/C[C@@H](OC(C)=O)c1ccccc1OCCO)c1cc(C(=O)OC)ccc1OC`: -0.218.

Test system in the next assay: not listed separately
The assay can be described thus: small-molecule microarray binders of probe aEGFR, primary screen, biochemical, biotinylated probe, 635/667 nm fluorescence (AID 1097).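 Also: probe is a biotinylated anti-EGFR antibody binding compounds printed on slides; score combines fluorescence near 667 nm and signal to noise of each spot.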 The conditions noted are these: higher = more signal.
As for `OB1C=CCC(CCc2ccccc2)O1` (stereo not given), the composite z-score is -0.211.
`CCCCCCc1nc(-c2ccc(-c3ccc(Cl)c(Cl)c3)o2)c(C)c2c1[Si](C(C)C)(C(C)C)OC2` had a composite z-score of -0.233.
Still for that read-out and setting: the same measure for `O=C1NC(=O)C2C1C=CC(C(O)C=Cc1ccc([N+](=O)[O-])cc1)N2Nc1ccc(Cl)cc1Cl` (stereo not given): 0.285; for `Cc1ccc(S(=O)(=O)N2C[C@@H](C(=O)O)[C@H](Sc3ccccc3)C[C@H]2c2ccccc2)cc1`: 0.0478.
Regarding `COC(=O)[C@@]1(Cc2ccccc2)[C@H]2c3cc(C(=O)N(C)C)n(CCc4c[nH]c5ccc(O)cc45)c3C[C@H]2CN1C(=O)c1ccccc1`, the composite z-score was -0.0234.
With `C=CC[C@]1(C(N)=O)COC(c2ccc(OCCCO)cc2)=N1`, the composite z-score was -0.139.
The same measure, in the same setting: the same measure for `O=C(CS)NCCCCCNC(=O)[C@@H]1C[C@@H]2C(=O)NCC(=O)N2[C@@H]1c1ccc(O)cc1`: -0.15; for `COc1cc(OC)c(C(O)C2C=CC3C(=O)NC(=O)C3N2Nc2ccccn2)cc1Br` (stereo not given): 0.131; for `NC(=O)[C@@]1(Cc2ccccc2)N=C(c2ccc(OCCCO)cc2)O[C@H]1c1ccccc1`: -0.0996.
Compound `C=CCN1C(=O)[C@]2(O[C@H](CCO)[C@@H]([Si](C)(C)c3ccc(OC)cc3)[C@@H]2C)c2cc(N(C=O)c3ccccc3)ccc21` had a composite z-score of -0.0947.
In turn, `O=C(CS)NCCCCCNC(=O)[C@H]1C[C@H]2C(=O)NCC(=O)N2[C@H]1c1cccc(OCCO)c1` registered a composite z-score of -0.0987.
As to `CC(c1ccccc1)C(O)C1C=CC2C(=O)N(C)C(=O)C2N1NC(=O)OC(C)(C)C` (stereo not given), the composite z-score was -0.0859.
With `CO[C@H]1O[C@H](CO)[C@@H](OC(=O)Nc2ccccc2)[C@@H]2OC(=O)[C@@H](Cc3ccc4ccccc4c3)C/C=C/C[C@H](Cc3ccc4ccccc4c3)C(=O)O[C@@H]12`, the composite z-score was -0.0449.
`CCCC[C@@H]1C[C@H]1[C@@H](NC(=O)c1cccnc1)c1ccc(Cl)cc1` showed a composite z-score of -0.428.
Turning to `[N-]=[N+]=NCc1ccccc1[C@@H]1OC(c2ccc(OCCCO)cc2)=N[C@]1(CCS(=O)(=O)c1ccccc1)C(N)=O`, the composite z-score came to 0.388.
The compound `COc1ccc(CCNC(=O)[C@@]2(c3ccc([N+](=O)[O-])cc3)CC(=O)N(CC34CC5CC(CC(C5)C3)C4)[C@@H]2c2ccc(CO)cc2I)cc1` registered a composite z-score of -0.151.
`COC(=O)[C@H](Cc1ccccc1)N[C@H](/C=C/C1CC1)[C@@H](O)Cc1ccccc1` gave a composite z-score of -0.178.
The compound `COc1ccc(C(O)C2C=CC3C(=O)N(C)C(=O)C3N2N(c2ccccc2)c2ccccc2)c2ccccc12` (stereo not given) yielded a composite z-score of -0.0283.
`CC(C)(C)OC(=O)CC[C@]1(C(N)=O)N=C(c2ccc(OCCCO)cc2)O[C@H]1c1ccccc1` returned a composite z-score of 0.372.
Compound `COC(=O)[C@@]1(Cc2ccccc2)[C@H]2c3cc(C(=O)N(C)C)n(Cc4ccc(OC)c(OC)c4)c3C[C@H]2CN1C(=O)c1ccccc1` gave a composite z-score of 0.426.
Still for that read-out and setting: the same measure for `COCC(=C=CC[C@H](O)c1ccccc1OCCO)CCO`: -0.1; for `[N-]=[N+]=NCc1ccccc1[C@@H]1OC(c2ccc(OCCCO)cc2)=N[C@]1(CCS(=O)(=O)c1ccccc1)C(=O)N1CCCCC1`: 0.208; for `C=C(C)[C@@H]1CC=C(C(O)C2C=CC3C(=O)NC(=O)C3N2Nc2ccc(Cl)cc2Cl)CC1` (stereo not given in full): 0.0044.
On to `O=C(O)[C@H]1C[C@H]2C(=O)N3CCC[C@H]3C(=O)N2[C@H]1c1ccc(O)cc1`, for which the composite z-score is -0.268.
The compound `[N-]=[N+]=Nc1ccccc1C[C@]1(C(=O)NCC(O)CO)N=C(c2ccc(OCCCO)cc2)O[C@H]1c1ccccc1` (stereo not given in full) gave a composite z-score of -0.0826.
`CC(C)OC(=O)C=C1C[C@@H](c2cccc(Cl)c2)O[C@@H](c2cccc(Cl)c2)O1` came in with a composite z-score of -0.13.
`COC(=O)[C@@]1(Cc2ccc(F)cc2)[C@H]2c3cc(C(=O)N(C)C)n(Cc4cc(C)n(C)n4)c3C[C@H]2CN1C(=O)c1ccccc1` registered a composite z-score of 0.14.
The compound `[N-]=[N+]=NCc1ccccc1C[C@@]1(C(=O)NCC(O)CO)N=C(c2ccc(OCCCO)cc2)O[C@@H]1c1ccccc1` (stereo not given in full) returned a composite z-score of 0.0061.
Still for that read-out and setting: the same measure for `COC(=O)[C@@]1(Cc2ccc(OC)cc2)[C@H]2c3cc(C(=O)N4CCCC4)n(CCc4ccc(O)c(O)c4)c3C[C@H]2CN1C(=O)c1ccccc1`: 0.212; for `CC(c1ccccc1)C(O)C1C=CC2C(=O)N(c3ccccc3)C(=O)C2N1Nc1ccccc1` (stereo not given): 0.0038; for `O=C1OCCC/C=C\[C@H]2OC34C=CCN(c5ccc6ccccc6c5)C(=O)[C@H]3N(CCCCCO)C(=O)[C@@H]4C12` (stereo not given in full): -0.13.
Turning to `C#CCN1[C@@H](Cc2ccc(O)cc2)C(=O)O[C@H](Cc2ccccc2)[C@@H]1/C=C/C1CC1`, the composite z-score is -0.0081.
`COCCCNC(=O)[C@@H]1c2ccccc2C(=O)N(Cc2ccccc2)[C@H]1c1ccc(CO)cc1` registered a composite z-score of 0.236.
The compound `COc1cc2c(cc1O)C(c1cccs1)N(Cc1ccc([N+](=O)[O-])o1)CC2` (stereo not given) registered a composite z-score of -0.0859.
The same measure, in the same setting: the same measure for `C=C(CCCC)/C(=C/C[C@@H](OC(C)=O)c1ccccc1OCCO)c1cc(C(=O)OC)ccc1OC`: -0.185.

The values are drawn from PubChem BioAssay.
